# Screens: PubChem, National Center for Advancing Translational Sciences (NCATS)
# SW480 rereplic – DNA re-replication induction in SW480 cells. actives 1.8% (n = 340,000). SW480 DNA re-replication, Hoechst DNA content imaging, 48 h. Potency, µM (titrated, usually from 46.1 µM), for the others: at the highest dose re-replication activation, hits mostly activators; note: potency is the fitted concentration of half-maximal effect; % of control where 0% means no effect; nearly all actives have a fitted effect of over 55% in size
#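 SW480 cells exposed to compounds for 48 hr at 37 C, 5% CO2, then Hoechst-stained 40 min. Nuclear DNA content imaged by fluorescence scanning (405 nm excitation, 500-530 nm emission); re-replication scored as increased high-intensity nuclei.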
# Gal4-VP16 FLuc – inhibits Gal4-VP16 luciferase reporter, ROR gamma counter-screen; actives 3.5% (n = 310,000); Potency, µM (highest dose often 53.6 µM), for inactives: at the top dose activity, negative = inhibition, most hits filed as inhibitors; Drosophila S2 Gal4-VP16 UAS-luciferase, luminescence, 20 h;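 note: Gal4-VP16 expression switched on by copper sulfate through the metallothionein promoter; potency is the fitted concentration of half-maximal effect; % is set by controls: 0 for no effect and ±100 for the full control effect; nearly all actives have a fitted effect of over 50% in size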
# Giardia killer – kills Giardia lamblia; Giardia lamblia trophozoite viability; activity change, % at 7.66 µM, hits read low; actives 0.15% (n = 340,000); in the data active = activity change below about -80%; inconclusive = between about -30% and that limit;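 note: parasites exposed to compound for two days anaerobically before the ATP read; % is set by controls: 0 for no effect and ±100 for the full control effect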
#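 ATP-content bioluminescence gauges trophozoite survival. Cells (100/well) receive compound and incubate anaerobically for 48 hrs at 37 deg C; detection reagent follows for 15-30 min at room temperature.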
# MCF10A rereplic – inducers of DNA re-replication in MCF 10A breast cells; MCF 10A DNA re-replication, Hoechst nuclear intensity, 48 h; Potency, µM (highest dose often 46.1 µM), inactives show at the top dose activity, positive = re-replication, most hits filed as activators; actives 2.9% (n = 350,000); AID 624296; note: potency is the fitted concentration of half-maximal effect; % of control where 0% means no effect; nearly all actives have a fitted effect of over 50% in size
# RORgamma inh – inhibitors of mouse ROR gamma transcriptional activity; P51450; Drosophila S2 Gal4-RORgamma UAS-luciferase reporter, 20 h; Potency, µM (highest dose often 53.6 µM), for the others: at the top dose activity change, negative = inhibition, actives largely listed as inhibitors; actives 5.4% (n = 310,000); note: potency is the fitted concentration of half-maximal effect; % is set by controls: 0 for no effect and ±100 for the full control effect; nearly all actives have a fitted effect of over 60% in size
# Target sequence (P51450 whole entry, looked up, the tested form may be a part): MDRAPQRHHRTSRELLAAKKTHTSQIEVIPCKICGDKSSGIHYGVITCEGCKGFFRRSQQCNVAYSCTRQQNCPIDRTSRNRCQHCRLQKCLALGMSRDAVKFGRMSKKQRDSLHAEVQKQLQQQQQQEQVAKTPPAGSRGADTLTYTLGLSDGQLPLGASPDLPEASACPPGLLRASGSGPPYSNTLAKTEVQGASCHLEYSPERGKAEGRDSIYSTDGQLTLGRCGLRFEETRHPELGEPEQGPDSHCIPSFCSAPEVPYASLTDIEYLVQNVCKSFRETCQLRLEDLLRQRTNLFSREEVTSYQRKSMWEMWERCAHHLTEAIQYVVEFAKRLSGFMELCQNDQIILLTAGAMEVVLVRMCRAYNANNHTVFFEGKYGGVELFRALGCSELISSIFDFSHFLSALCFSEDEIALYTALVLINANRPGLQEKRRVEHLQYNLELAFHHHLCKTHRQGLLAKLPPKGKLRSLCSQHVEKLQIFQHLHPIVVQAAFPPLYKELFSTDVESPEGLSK
#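 Read-out: Photinus luciferase luminescence; inhibitors lower reporter signal. Insect Schneider cells with Gal4-ROR gamma fusion under metallothionein promoter, UAS reporter; 700 uM final copper sulfate induction, 20 hr, ambient temperature.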
# BCR signal inh – chronic active BCR signaling inhibition. ABC-DLBCL IkBa-CBG/CBR reporter, luminescence ratio, 4 h. Potency, µM (highest dose often 46.1 µM), inactives show at the highest dose activity change, negative = inhibition, usual class: inhibitors. actives 0.05% (n = 340,000); active = well fitted inhibition curve with a large enough effect in the signal ratio, with a control signal flat, not every such curve was filed as active; inconclusive = small, poorly fitted or top-dose-only effect, or effect the other way, or a change in a side signal; the % refers to the signal ratio;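 note: potency is the fitted concentration of half-maximal effect; plate controls were basal doxycycline-induced cells for no effect and cells given 10 µM MG132 for full effect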
#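 TMD8 human ABC-DLBCL cells with doxycycline-inducible IκBα–green luciferase fusion and unfused red luciferase, in 0.5% FBS medium; compounds up to 46 uM, 4 h at 37C. Green/red luminescence ratio, filter-overlap corrected, fitted to concentration-response curves.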
# * = called active by the depositor; u = inconclusive; x = no result shown; [ ] = another dose, or the depositor's remark. This is a sample that favours compounds with a hit; in the whole collection about 8.3% have one here. Unless noted, calls come from the whole dose curve; as a rule, active = well fitted curve in the direction sought with a large enough effect; inconclusive = small, poorly fitted or top-dose-only effect, or another doubt; inactive = no such curve, though single readings can be large; an effect the other way counts as inactive or inconclusive.
SMILES,SW480 rereplic,Gal4-VP16 FLuc,Giardia killer,MCF10A rereplic,RORgamma inh,BCR signal inh
COc1cccc(CNc2nnnn2C)c1,5%[9.22 µM],0%,-17,7%,27%,-4%
O=C(CCc1ccc(O)cc1)c1c(O)cc(O)cc1O,-14%[9.22 µM],-6%,4,20%,u,u
CCCNC(=O)c1nnsc1S(=O)c1ccc(Cl)cc1 (stereo not drawn),23µM*,4µM*,-1,3.3µM*,1.1µM*,u
CCn1c(SCC(=O)N/N=C/C=C\c2ccccc2[N+](=O)[O-])nnc1-c1ccccc1,11%,-8%,5,17%,28%,-1%
Cc1ccc(-c2c(C(=O)N/N=C/c3ccoc3)nnn2-c2nonc2N)cc1,-4%,u,6,-1%,11µM*,2%
CCOC(=O)C1CCN(C(=O)c2cccc(N3C(=O)NC4CC3(C)Oc3ccc(C)cc34)c2)CC1 (stereo not drawn),-21%,-3%,9,-2%,0%,-8%
O=C(/C=C/c1ccco1)NC(=S)Nc1ccc(Cl)cn1,-3%,u,12,-1%,8.9µM*,u
COc1ccc(-n2c(CNC(=O)COc3ccc(Cl)cc3Cl)n[nH]c2=S)cc1,u,-4%,-2,u,10µM*,u
NC(=O)C1CCN(CCC(=O)Nc2ccc(F)c(F)c2)CC1,0%,3%,-5,0%,5%,0%
O/N=C\c1ccc(-c2ccccc2)o1,u,-9%,15,-79%,-12%,u
CCCCn1c(=NC(=O)c2ccco2)c(C(=O)OCC)cc2c(=O)n3cccc(C)c3nc21,18µM*,1%,11,6.5µM*,-7%,u
CSCCC(NC(=O)c1cccc(C)c1)C(=O)OCN1C(=O)c2ccccc2C1=O (stereo not drawn),-2%,x,-22,1%,x,-3%
O=C(NCCCN1CCOCC1)c1ccc(Br)cc1,-14%,9%,9,-4%,42%,7%
O=C(Cc1ccccc1)Nc1scc(-c2ccccc2)c1C(=O)N1CCOCC1,-2%[9.22 µM],4%,-2,16%,-1%,0%
COC(=O)c1ccc(-n2c(C)cc(C(=O)COC(=O)C3=COCCO3)c2C)cc1,-3%,x,17,1%,x,1%
Cc1cc(C)cc(SCc2noc(C(=O)NC(C)C)c2C(=O)NC(C)C)c1,0%,-2%,17,3%,-20%,17%
COc1ccc(-n2c(-c3ccco3)n[nH]c2=S)cc1,-11%,u,-9,0%,10%[10 µM],0%
CCCCCN1C(=O)Cn2c(nc3ccccc3c2=O)C1C (stereo not drawn),4%,-2%,-18,0%,u,-1%
FC(F)(F)c1nnc(-c2ccccc2)nc1Oc1ccc(Cl)cc1Cl,-4%,-2%,-9,3.3µM*,-8%,u
COc1cc(-c2cc(C(=O)N3CCN(c4ccccn4)CC3)c3ccccc3n2)cc(OC)c1OC,4%,-7%,-9,u,-29%,-5%
O=[N+]([O-])c1cc(-c2ncccn2)c([N+](=O)[O-])s1,21µM*,7.1µM*,9,7.3µM*,4µM*,u
CCC(=O)Nc1nnc(-c2ccccn2)o1,-7%,0%,-18,-14%,u,1%
O=C(NC12CC3CC(CC(C3)C1)C2)c1ccccc1O,2%,u,13,8.2µM*,44%,u
Cc1ccc(C(=O)NCCSC2CCCCC2)cc1S(=O)(=O)Nc1ccccc1,-2%,-12%,-5,14%,u,-1%
CCC(C)C(N)C(=O)NC(CC(N)=O)C(=O)NC(CC(C)C)C(=O)NC(CCCCN)C(=O)NC(C)C(=O)NC(CC(C)C)C(=O)NC(C)C(=O)NC(C)C(=O)NC(CC(C)C)C(=O)NC(C)C(=O)NC(CCCCN)C(=O)NC(CCCCN)C(=O)NC(C(=O)NC(CC(C)C)C(N)=O)C(C)CC (stereo not drawn),x,18µM*,x,x,u,x
COc1ccc(/C=C2\SC(=O)N(CCNC(=O)C3=COCCO3)C2=O)cc1,10µM*,x,3,1.8µM*,x,u
C#CCOCCOCCOCCNc1nc(N2CCN(C(=O)CCCCCCCCCCNC(=O)[C@H](CCCCN)n3cc(C[C@@H](C)CC)nn3)CC2)nc(N2CCN(C(=O)CCCCCCCCCCNC(=O)[C@@H]([C@H](C)O)n3cc(C)nn3)CC2)n1,20%[9.22 µM],x,-20,12µM*,x,u
CN(c1ccccc1)S(=O)(=O)c1ccc(Cl)c(C(=O)Nc2ccncc2)c1,-6%,x,13,0%,x,-1%
COc1ccc(C(CNC(=O)c2cccc(S(=O)(=O)N(C)c3ccccc3)c2)N2CCCC2)cc1 (stereo not drawn),-18%,x,-5,-1%,x,0%
CCCNC(=O)c1nnsc1S(=O)(=O)c1ccc(Cl)cc1,7.3µM*,3.2µM*,-5,2.3µM*,1.1µM*,u
